# LmPK inh: inhibitors of Leishmania mexicana pyruvate kinase. Q27686. purified LmPK, Kinase-Glo ATP luminescence, 1 h. Potency, µM (top dose mostly 57.5 µM), for inactives: at the top dose activity change, negative = inhibition, usual class: inhibitors. hit rate 0.37% among 290,000. AID 1721; note: potency is the fitted concentration of half-maximal effect; % is set by controls: 0 for no effect and ±100 for the full control effect
#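 Purified LmPK (0.1 nM) converted ADP (0.1 mM) to ATP with PEP (0.5 mM) in imidazole buffer pH 7.2 with KCl and MgCl2, 1 h at room temperature. ATP was read by Kinase-Glo luminescence; data normalized to uninhibited and no-enzyme controls.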
# Giardia FBPA inh: inhibitors of Giardia lamblia fructose-1,6-bisphosphate aldolase | A8B2U2 | purified Giardia FBPA | Potency, µM (doses to about 59.6 µM), inactives show at the highest dose activity, negative = inhibition, usual class: inhibitors | hit rate 0.71% among 290,000 | AID 2451; note: potency is the fitted concentration of half-maximal effect; % is set by controls: 0 for no effect and ±100 for the full control effect; nearly all actives have a fitted effect of over 55% in size
# Target sequence (A8B2U2 whole entry, looked up): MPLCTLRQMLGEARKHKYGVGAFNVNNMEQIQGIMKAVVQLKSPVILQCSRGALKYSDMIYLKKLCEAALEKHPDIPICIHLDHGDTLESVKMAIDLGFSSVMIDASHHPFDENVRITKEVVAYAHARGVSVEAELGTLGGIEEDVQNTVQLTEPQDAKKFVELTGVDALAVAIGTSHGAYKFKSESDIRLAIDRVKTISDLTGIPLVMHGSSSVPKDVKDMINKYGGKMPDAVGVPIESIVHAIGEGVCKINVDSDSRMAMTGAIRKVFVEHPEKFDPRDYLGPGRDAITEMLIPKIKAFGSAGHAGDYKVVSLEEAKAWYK
#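 40 nM FBPA preincubated 10 min at RT with compound (up to 57.5 uM final), then substrate plus GAPDH/TPI/NAD/arsenate coupling and diaphorase/resazurin added. Fluorescence read after 20 min at RT, 525/598 nm.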
# Shiga inhibitor: blocks Shiga toxin action in Vero cells. hit rate 9.2% among 290,000. inhibition, % at 38.7 µM. Vero cells, Shiga toxin protein synthesis inhibition reporter; in the data active = inhibition mostly above about 28%, no sharp cut-off; inactive = mostly below about 43%; note: 0% is about no effect
# Cycloheximide cs: affects cycloheximide protein synthesis inhibition readout, counter-screen; hit rate 12% among 300,000; max response, %; cell reporter, cycloheximide protein synthesis inhibition counterscreen; AID 2314; in the data active = max response mostly above about 13%, no sharp cut-off; inactive = mostly below about 14%; note: read at 38.3 µM for the half of the compounds with a filed dose; 0% is about no effect
# Sm TGR block: blocks Schistosoma mansoni thioredoxin glutathione reductase; hit rate 3% among 360,000; Potency, µM (titrated, usually from 114 µM), inactives show top-dose activity change, negative = inhibition, most hits filed as inhibitors; Q962Y6; purified TGR, DTNB reduction, TNB absorbance 405 nm; note: potency is the fitted concentration of half-maximal effect; % is set by controls: 0 for no effect and ±100 for the full control effect; nearly all actives have a fitted effect of over 60% in size
#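 TGR 20 nM + NADPH 100 uM (dispensed conc.), cpd preinc 15 min RT; start with NADPH (500 uM addition) then DTNB (15 mM addition). Kinetic TNB absorbance, 405 nm filter. Four-parameter Hill fit across titration.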
# Tb PYK inh: T. brucei pyruvate kinase inhibition; Q57TT1; TbPYK enzyme, Kinase-Glo Plus ATP luminescence, 45 min; Potency, µM (top dose mostly 76.8 µM), for inactives: top-dose activity, negative = inhibition, usual class: inhibitors; hit rate 0.12% among 410,000; note: potency is the fitted concentration of half-maximal effect; % is set by controls: 0 for no effect and ±100 for the full control effect; nearly all actives have a fitted effect of over 50% in size
#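 Luminescence from Kinase-Glo Plus, added after a 45-minute room-temperature reaction, served as the end-point read-out. The enzyme and substrate were preincubated with compound before ADP (130 uM final) initiated turnover. Concentration-effect curves came from normalized qHTS data.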
# Starred values were filed as active, the others as inactive; i = inactive; ? = inconclusive; . = no result given; [ ] = another dose, or the depositor's remark. The full list was thinned out, with hits kept by preference. Unless noted, calls come from the whole dose curve; as a rule, active = well fitted curve in the direction sought with a large enough effect; inconclusive = small, poorly fitted or top-dose-only effect, or another doubt; inactive = no such curve, though single readings can be large; an effect the other way counts as inactive or inconclusive.
SMILES,LmPK inh,Giardia FBPA inh,Shiga inhibitor,Cycloheximide cs,Sm TGR block,Tb PYK inh
O=C(COC(=O)/C=C/c1ccco1)Nc1ccc(F)cc1Cl,4%,3%,-5,12,32µM*,-7%
Cc1ccc(C)c(OCC(=O)Nc2cccc(C(=O)O)c2)c1C,2%,16%,46,41*,-7%,.
COc1ccccc1-c1noc(CSc2nc3ccc(C)cc3[nH]2)n1,.,.,.,.,-5%,-5%
Cc1nc(C(F)(F)F)ccc1C(=O)Nc1ccc2ccccc2n1,4%,10%,49*,21*,12%,-1%
Cc1ccc2nc(Nc3ccc(C)c(F)c3)c3nncn3c2c1,.,.,.,.,1%,-7%
Cn1cc(Br)c(C(=O)Nc2ncc(Br)s2)n1,-13%,0%,41,36*,.,-5%
CCC(C)(C)n1nnnc1CN1CCc2ccccc21,-1%,-8%,3,1,7.1µM*,-1%
O=C(/C=C/c1ccccc1)Nc1nc(-c2ccncc2)cs1,2%,-2%,35,28*,-4%,-21%
COc1ccc(C2=C(C)C(=NCCCN3CCN(c4cc(C)ccc4C)CC3)NS2(=O)=O)cc1,.,.,.,.,1%,-6%
O=C(NC(=S)NC1CCCCC1)c1ccccc1[N+](=O)[O-],1%,.,11,17,-22%,-2%
N#Cc1ccc(C23CC4(C2)[C@H](CN(Cc2cccnc2)[C@@H]4c2ccccc2)C3c2ccc(C(F)(F)F)cc2)cc1 (some centres not stated),.,-2%,.,.,.,.
COc1ccc(N2C(=O)CS(=O)(=O)C23C(=O)N(Cc2c(F)cccc2Cl)c2ccccc23)cc1 (configuration not stated),.,.,.,.,9%,-4%
NC(N)=NCCC[C@H](NC(=O)[C@H](Cc1ccccc1)NC(=O)[C@@H]1CCCN1C(=O)[C@H](CO)NC(=O)[C@H](Cc1ccccc1)NC(=O)CNC(=O)[C@@H]1CCCN1C(=O)[C@@H]1CCCN1C(=O)[C@@H](N)CCCN=C(N)N)C(=O)O,.,6%,-6,-5,.,.
O=C(OCn1nnc2ccccc2c1=O)c1cccnc1Cl,2%,-2%,-15,-3,-10%,1%
CC(C)(C)NC(=O)C1(N2C(=O)c3ccccc3C2=O)CCCC1,.,.,.,.,.,4%
CN(C)CCN1CCN(C(c2cc3ccccc3o2)c2nnnn2C(C)(C)C)CC1 (configuration not stated),.,.,.,.,.,-5%
O=C(Nc1ccc(Cl)cc1)C1=Cc2ccccc2OC1,-2%,-16%,68*,83*,-10%,-9%
N#CC1=C(N)C(C#N)(C#N)[C@H](c2ccncc2)[C@H]2CC3(CC=C12)OCCO3,5%,?,-18,-10,79µM*,-4%
COc1cccc(/C=C2\SC(N3CCC(C)CC3)=NC2=O)c1OC,6%,-1%,30,13*,3%,3%
Nc1cccnc1S(=O)(=O)c1ccccc1,0%,0%,-9,-9,4%,-1%
CCOC(=O)c1c(C)n(CCO)c2ccc(O)cc12,-8%,-18%,5,1,2%,6%
CCOC(=O)CSc1ccc(-c2nc3cc(C)c(C)cc3[nH]2)cn1,-1%,-19%,61*,55*,3%,-5%
O=C(c1cc(-c2cccc(Cl)c2)on1)N1CCCCCC1,-2%,-10%,117*,27*,3%,-1%
COc1cc(NC(=O)c2cccc(Cl)c2)ccc1NC(=O)c1cccs1,-3%,-10%,98,16*,0%,4%
CCOc1ccc(/C=C/C(=O)Nc2sc3c(c2C(=O)OC)C(C(=O)OC)CC3)cc1 (configuration not stated),.,.,.,.,-1%,?
SMILES,LmPK inh,Giardia FBPA inh,Shiga inhibitor,Cycloheximide cs,Sm TGR block,Tb PYK inh
CC(=O)c1sc(NC(=O)Cc2c(F)cccc2Cl)nc1C,-3%,-2%,-4,12,5%,4%
NNC(=O)c1nc2ccccc2s1,.,.,.,.,.,1%
Cc1cc2n(c1)CCn1c(C)ccc1-2,-3%,?,-9,-4,45µM*,.
CCOc1ccc(/C=N/NC(=O)c2ccc(CSc3nc4ccccc4[nH]3)cc2)cc1,-2%,1%,43*,21*,-12%,-2%
CN(C)c1ccc(-n2cccc2)cc1,1%,4%,20,16*,-1%,-13%
Cc1nc2cccnc2n1-c1cccc(C(=O)NCCN(C)C)c1,.,.,.,.,-2%,1%[15.4 µM]
Cc1cc(OCCCn2ccnc2)ccc1C(C)C,-8%,-19%,17,10,1%,30%
COc1ccc(-c2cc(=O)oc3cc(OCC(=O)Nc4ccccn4)ccc23)cc1,2%,-14%,26*,26*,-18%,-17%
COc1cccc(NC(=O)CCN2C(=O)c3ccccc3Sc3ncccc32)c1,4%,-1%,-5,-1,?,-2%
CCc1ccc(CN2CCN(Cc3ccc(SC)cc3)CC2)cc1,-6%,18µM*,-3,-8,-1%,19%
Cc1ccc(C(=O)OC(C)CN2CCN(C)CC2)cc1 (configuration not stated),5%,-11%,48*,17*,-2%,1%
COC(=O)c1c(NC(=O)C2C3CCC(O3)C2C(=O)O)sc2c1CCCCCC2 (configuration not stated),0%,25%,12,0,2%,-6%
O=C(NC(=S)Nc1ccc(Br)c(Cl)c1)C1CC1,-7%,.,32*,26*,0%,3%
CC(C)c1nc(N2CCN(C(=O)c3ccco3)CC2)c2c3c(sc2n1)CCCC3,1%,-7%,-3,0,28µM*,2%
CCOC(=O)c1ccc(NC(=O)C2CC2)cc1,-3%,3%,72*,22*,-2%,1%
Nc1ccc2ncccc2c1N,-4%,?,42*,28*,-16%,-6%
O=C(NCc1ccc2c(c1)OCO2)c1cc(-c2ccccc2)on1,-11%,3%,4,2,0%,-9%
CCn1c(=O)c2cc(C(=O)Nc3cc(C)c(Cl)cc3OC)sc2c2ccccc21,.,.,.,.,40%,-7%
COc1ccc(/C=C2\SC(=O)NC2=S)cc1OC,-3%,-1%,31,8,18µM*,-8%
Cc1ccc(OCC(=O)Nc2cccc(-c3nc4ccccc4s3)c2)cc1,.,.,.,.,4%,-7%
O=C(N/N=C/c1cccc2ccccc12)c1n[nH]c2c1CCCC2,1%,0%,23,7,11%,-1%
CC(C)c1ccc(OCC(=O)Nc2ccc(OC(F)(F)F)cc2)cc1,1%,1%,-25,4,-6%,0%
CC(=O)N1CCC2(CC1)C(C#N)=C(N)Oc1n[nH]c(C(F)(F)F)c12,-2%,-5%,16,-1,28µM*,2%
COc1cc(SC)ccc1C(=O)Nc1nc(C)cc(C)n1,5%,-6%,-1,-2,-16%,-3%
C=CCSc1nc(=O)n2ccccc2n1,1%,3%,4,11,0%,4%
CCc1ccc(S(=O)(=O)N(C(=O)c2ccncc2)c2ccc(OC(=O)c3ccncc3)cc2)cc1,-6%,-15%,-12,-2,-16%,-8%
O=C(O)CCC(=O)Nc1ccc(C(=O)OCC(=O)c2ccc(Cl)cc2)cc1,3%,5%,79,15*,28%,-2%
CCN(c1cc(C)cc(C)c1)S(=O)(=O)c1nnc(NC(=O)c2ccco2)s1,-7%,.,-8,-4,?,1%
COc1ccc(/C=C(/NC(=O)c2cccc([N+](=O)[O-])c2)C(=O)O)cc1OC,4%,16%,-9,5,.,-1%
